The panel holds about 79,000 compounds, 15% with a hit somewhere; the sample as a whole holds those more often. The source made the active and inactive calls. Cut-off read from the data, not from the text of the source: active = growth inhibition above about 70%; inactive = the rest.

This experiment in a line: NCI Yeast Anticancer Drug Screen. Data for the mec2-1 strain (AID 157). The following applies: S. cerevisiae mec2-1 strain, at 50.0 µM, hits give high values. A digest of the protocol:
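Strain: mec2-1 (DNA repair/cell cycle alteration). Compound exposure, then growth measured; inhibition expressed relative to vehicle.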
Consider `COc1cc(C(=O)C/C(CCC(=O)Nc2ccccc2[N+](=O)[O-])=N\NC(=O)CC#N)ccc1O`, for which the growth inhibition was -20.8% (inactive). For `CN=C(C#N)c1ccccc1` the value was -17.1% (inactive); for `CC(=O)NC(Cc1cccc2ccccc12)C(=O)O` (stereo not given), -6.15% (inactive); for `C=CCc1cccc(CC=C)c1OCCN(CC)CC`, 17.1% (inactive).

Consider `CC1NC(C)SC(C)S1` (stereo not given), for which the growth inhibition is -23.6% (inactive).

Regarding `O=C(O)c1cccnc1Cl`, the growth inhibition was -3.5% (inactive). Turning to `O=C(c1ccccc1)N1C(=S)N=C(Nc2ccccc2)C1=Nc1ccccc1`, the growth inhibition is -27.1% (inactive). Turning to `CCCn1c(C)nc2cc(C(F)(F)F)cc(N)c21`, the growth inhibition is 11.4% (inactive). For the compound `NC1(C(=O)O)CCCc2ccccc21` (stereo not given), the growth inhibition is 8.15% (inactive).

With `O=C1OC(=O)C2C3C=CC(CC3)C12` (stereo not given), the growth inhibition was 4% (inactive).

As for `COc1cc(/C=C2\C=Cc3ccccc32)ccc1N(C)C`, the growth inhibition was -13.2% (inactive). For `CN1C(=O)C(=O)OC1=C(c1ccccc1)c1ccccc1` the value was -4.6% (inactive); for `CCCCNc1ccc(Cl)cc1`, -5.4% (inactive); for `CCCCc1c2cnccc2c(CCCC)c2c1[nH]c1ccccc12`, 90.3% (active). `CCCCCCCCCCC(=O)OCC`: the growth inhibition is 0.65% (inactive). `CCOC(=O)CN`: the growth inhibition is 7.7% (inactive). For `COc1ccc(C2(C=O)NC(=O)NC2=O)cc1` (stereo not given) the value was -22.9% (inactive); for `CC1=NN(C(=O)c2ccc(Cl)cc2)C(=O)/C1=C/c1ccccc1O`, -14.4% (inactive). `NC(=O)C1=CNCCC1`: the growth inhibition is -6.05% (inactive). On to `O=C(O)C(Br)C(Br)C(=O)Nc1cccc2ccccc12` (stereo not given), for which the growth inhibition was 99.1% (active). As for `CCOc1nc2c(c(=O)n(C)c(=O)n2C)n1C`, the growth inhibition is -7.55% (inactive). On to `COc1ccc(-c2nc(-c3cc4c(ccc5ccccc54)oc3=O)cs2)cc1`, for which the growth inhibition is 18.5% (inactive). For `COc1cccc(C2c3cc4c(cc3OC(Nc3ccccc3)C2C)OCO4)c1OC` (stereo not given) the value was 6.25% (inactive); for `CC1CCC(C)C(O)C1` (stereo not given), -22.3% (inactive). For `CC1(c2ccc[n+](Cc3ccccc3)c2)OCCO1` the value was -31.1% (inactive); for `COc1cccc(/C=C2/Sc3sc(C(C)=O)c(C)[n+]3C2=O)c1O`, -1.55% (inactive); for `CN1CCCC(C(=O)O)(c2ccccc2)CC1` (stereo not given), -5.95% (inactive). The figure for `C1CCC(C2CCCC[N-]2)[N-]C1.C1CCC(C2CCCC[N-]2)[N-]C1.[Cl][Ru][Cl]` (stereo not given) is 8.55% (inactive). Regarding `CN(C)C1=c2c(=O)n(C)c(=O)n(C)c2=NC2C=CC=CN12` (stereo not given), the growth inhibition was 13.6% (inactive). `CCOC(=O)C(NC(=O)/C=C\C(=O)O)C(C)C` (stereo not given): the growth inhibition was 22.1% (inactive). The figure for `O=C(Nc1ccc(S(=O)(=O)NC2CCCCC2)cc1)OC(c1ccccc1)c1ccccc1` is -0.75% (inactive); for `COc1ccc2c(c1OC)C(=O)OC2(O)C1=NCCc2cc3c(cc21)OCO3` (stereo not given) it is -7.25% (inactive); for `C[N+]([O-])(Cc1ccccc1)c1ccccc1` (stereo not given) it is -16.3% (inactive). For `CCOc1ccc(N=Cc2cc(Br)ccc2O)cc1` the value was 0.6% (inactive); for `NCCC1([N+](=O)[O-])CCNCC1`, -7.2% (inactive).

For the compound `COc1ccc(/C=N\S(=O)(=O)c2ccc(OC)cc2)cc1`, the growth inhibition is 13.7% (inactive). Consider `OC1CCSc2ccccc21` (stereo not given), for which the growth inhibition is 10.3% (inactive). The figure for `Cc1ccc(Cl)cc1NC(=O)Nc1ccc(Cl)c(Cl)c1` is -11.1% (inactive); for `CC(O)C(=O)NN` (stereo not given) it is -17.7% (inactive). Regarding `CC(C)C(C(=O)O)N(CC1(O)OCC(O)C(O)C1O)N=O` (stereo not given), the growth inhibition was -18.4% (inactive).

The values are drawn from PubChem BioAssay (NCI).
